Screening data from PubChem BioAssay.
FBW7 act: activators of human E3 ligase FBW7; Q969H0; AlphaScreen FBW7–phospho-cyclin E peptide binding, activator screen; normalized activity (activation), % at 26.1 µM; actives 0.13% (n = 650,000); AID 1259310; in the data active = normalized activity above about 1.9%;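 also: purified mutant Fbw7 with reduced substrate affinity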
GPR151 activ: activates the human receptor GPR151. actives 1% (n = 650,000). activation, % at 11.2 µM. PathHunter beta-arrestin GPR151 cells, luminescence; in the data active = activation above about 4.9%
TEAD-YAP block: TEAD-YAP interaction inhibition; inhibition, % at 9.12 µM; actives 1.4% (n = 640,000); HEK-TIYL cells, TEAD-Gal4/YAP UAS-luciferase luminescence; in the data active = inhibition above about 32%
MITF primary: human MITF inhibition, primary screen; O75030; AID 1259374; inhibition, % at 2.6 µM; AlphaScreen MITF homodimerization, bead proximity signal; actives 0.91% (n = 650,000); in the data active = inhibition above about 50%
GPR151 conf act: human GPR151 activation, confirmation screen; shares compounds with GPR151 activ; GPR151 PathHunter beta-arrestin cells, luminescence, 90 min; % of EA-reagent control over plate median; activation, % at 11.2 µM; AID 1508609; 6,700 tested, under 10 active;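 active = mean percent activation across replicates above the confirmation screen cutoff of 4.91%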
GPR119 counter: activates human GPR119 in a GPR151 counter-screen | activation, % at 11.2 µM | AID 1508611 | actives 0.3% (n = 6,700) | GPR119 PathHunter beta-arrestin cells, luminescence, 90 min; 0 = compound-well median, 100 = enzyme-acceptor control | shares compounds with GPR151 activ;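 active = mean percent activation in the counterscreen above 29.09%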;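 also: counterscreen on off-target GPR119 to flag nonselective hits from the GPR151 activator screen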
Target sequence (Q8TDV5 whole entry, looked up): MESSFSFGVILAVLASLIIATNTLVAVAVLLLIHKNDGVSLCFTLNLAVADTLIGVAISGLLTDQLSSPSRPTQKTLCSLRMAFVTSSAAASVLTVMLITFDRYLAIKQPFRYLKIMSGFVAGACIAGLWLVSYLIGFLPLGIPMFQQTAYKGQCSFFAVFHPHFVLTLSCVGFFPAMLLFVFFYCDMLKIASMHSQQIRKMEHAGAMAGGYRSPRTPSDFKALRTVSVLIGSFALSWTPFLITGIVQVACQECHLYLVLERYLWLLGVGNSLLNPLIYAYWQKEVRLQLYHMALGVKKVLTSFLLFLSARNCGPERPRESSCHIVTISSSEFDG
Each line names hits and unclear results; the compound was inactive in the other large screens (follow-up assays come after a bar, where shown). In the library only some 3.4% were active in any assay of this set; here they are far more common.

C=CCN(C#N)c1nc(OC)nc(N2CCCC2)n1	GPR151 activ 14 | GPR151 conf act inactive | GPR119 counter inactive
C(=N\Nc1ccccc1)/c1ccc2c(c1)OCCO2	GPR151 activ 5.3 | GPR151 conf act inactive | GPR119 counter inactive
Cn1cc(CN[C@H]2C[C@H]3C(=O)N[C@@H](Cc4ccccc4)C(=O)N3C2)c(-c2ccccc2)n1	GPR151 activ 9.8 | GPR151 conf act inactive | GPR119 counter inactive
COc1ccc(C(=O)Nc2cccc(-c3nc4ncccc4o3)c2C)cc1OC	GPR151 activ 5.5 | GPR151 conf act inactive | GPR119 counter inactive
O=C(CSc1nnnn1C1CCCC1)N1CCOCC1	none
CCOc1ccc(NC(=O)c2cccc(C)c2[N+](=O)[O-])cc1	none
O=C(Nc1ccc(Cl)cc1C(=O)c1ccccc1)c1cccc(Nc2nc(-c3ccccc3)c3cc(Cl)ccc3n2)c1	none
CCOC(=O)C(C)OC(=O)c1ccc(Cl)c([N+](=O)[O-])c1 (configuration not stated)	none
O=C(COc1ccc(F)cc1)Nc1nccs1	none
CCOc1cc(CN2CCN(Cc3ccc4c(c3)OCO4)CC2)ccc1OC	none
Cc1cc(C)c2nc(SCC(=O)Nc3cc(C(N)=O)cc(C(N)=O)c3)cc(C)c2c1	none
CN(Cc1nc(-c2cccnc2)no1)S(=O)(=O)c1ccc2ccccc2c1	GPR151 activ 5.1 | GPR151 conf act inactive | GPR119 counter inactive
CCN(CC)c1ccc(C2CC(c3ccc(Br)cc3)=NN2C(=O)CCC(=O)O)cc1 (configuration not stated)	none
Cc1ccc(CNC(=O)c2csnn2)cc1	GPR151 activ 13 | GPR151 conf act inactive | GPR119 counter inactive
N#Cc1c(N)nc(SCC(=O)Nc2ncc(Br)cc2Br)c(C#N)c1-c1ccccc1	none
O=C(Oc1ccc(OC(=O)c2ccncc2)cc1)c1ccncc1	GPR151 activ 10.2 | GPR151 conf act inactive | GPR119 counter inactive
CC(C)n1cnc2c(NCCN3CCOCC3)nc(NCc3cccnc3)nc21	none
COCCCNCCCOc1ccc(Cl)cc1C(C)(C)C	none
CCOc1ccc(C2C=C(c3ccc(F)cc3)Nc3nnnn32)cc1 (configuration not stated)	none
COc1cccc(NC(=O)CN(C)CC(=O)Nc2ccccc2-c2ccccc2)c1	GPR151 activ 5.7 | GPR151 conf act inactive | GPR119 counter inactive
CSc1ccccc1NC(=O)CNC(=O)c1c[nH]c2ccccc12	none
COc1ccccc1C(=O)NNC(=O)c1ccccc1C	none
CCC(CC)C(=O)Nc1c2c(nn1-c1ccc(OC)cc1)CS(=O)(=O)C2	GPR151 activ 7.4 | GPR151 conf act inactive | GPR119 counter inactive
CCOC(=O)N1CCC(N(CCN(C)C)C(=S)Nc2cccc(C(F)(F)F)c2)CC1	none
COc1ccc(-c2nc(NCCOc3ccccc3)c3ncn(Cc4ccc(C(F)(F)F)cc4)c3n2)cc1	GPR151 activ 4.9 | GPR151 conf act inactive | GPR119 counter inactive
CC(C)OCCCNCc1nc2scc(-c3ccccc3)c2c(=O)[nH]1	none
CNC(=O)C(=O)NCC(c1ccco1)S(=O)(=O)c1ccc(Cl)cc1 (configuration not stated)	GPR151 activ 5.2 | GPR151 conf act inactive | GPR119 counter inactive
Cc1ccc(C(=O)N2CCN3C(=O)[C@@H]([C@H](C)O)NC(=O)[C@H]3C2)cc1	none
O=C(Nc1ccccc1[N+](=O)[O-])c1cc(Br)ccc1Cl	GPR151 activ 5.9 | GPR151 conf act inactive | GPR119 counter inactive
O=C(NCc1ccc(Cl)cc1)C1C2C=CC3(CN(Cc4ccccc4)C(=O)C13)O2 (configuration not stated)	GPR151 activ 5.1 | GPR151 conf act inactive | GPR119 counter inactive
COC(=O)C1=C(C(=O)OC)SC(=C2C(=S)C(C)(C)N(C(=O)c3ccc4c(c3)OCO4)c3ccc(OC)cc32)S1	none
COC(=O)CSc1nnc(-c2ccncc2)n1Cc1ccco1	none
CNC(=O)/C(C#N)=C/c1c(Oc2cccc(C)c2C)nc2ccccn2c1=O	none
Cc1oc2cc(OCC(=O)O)ccc2c(=O)c1-c1ccc(Br)cc1	none
COc1cc(/C=C/c2nnc3c4ccccc4ncn23)cc(OC)c1OC	GPR151 activ 8.4 | GPR151 conf act inactive | GPR119 counter inactive
COc1ccc(-c2cc(C#N)nc(N3CCN(c4ccccc4)CC3)n2)cc1	GPR151 activ 5.2 | GPR151 conf act inactive | GPR119 counter inactive
O=[N+]([O-])c1ccc(Cl)c2c1C1C=CCC1C(c1ccccn1)N2 (configuration not stated)	GPR151 activ 5.1 | GPR151 conf act inactive | GPR119 counter inactive
Cc1ccc(NC(=O)C(=O)NCC2CCCN2S(=O)(=O)c2cccs2)cc1C (configuration not stated)	none
Cc1sc2nc(SCC(=O)N3CCCCC3C)nc(N)c2c1C (configuration not stated)	GPR151 activ 11 | GPR151 conf act inactive | GPR119 counter inactive
CCCC1(C)N=C(c2ccc(CC)cc2)CC(c2cc(Br)ccc2O)N1 (configuration not stated)	GPR151 activ 11.5 | GPR151 conf act inactive | GPR119 counter inactive
O=c1c(Nc2ccc(F)c(Cl)c2)c(-c2ccccc2)c1=O	none
O=C(Nc1ccc(Cl)c(-c2nc3ccccc3o2)c1)c1cccnc1	none
Cc1cccc(-n2c(CNC(=O)c3cccc([N+](=O)[O-])c3C)nnc2SCC(=O)N2N=C(c3cccs3)CC2c2ccc(F)cc2)c1 (configuration not stated)	none
Cc1noc(C)c1S(=O)(=O)N1CCCC1C(=O)N1CCc2ccccc2C1 (configuration not stated)	none
NC(CCCCNC(=O)c1ccccc1)C(=O)O (configuration not stated)	GPR151 activ 5.0 | GPR151 conf act inactive | GPR119 counter inactive
O=C1CCC(=O)N1c1ccc(CSc2nnnn2C2CCCCC2)cc1	GPR151 activ 6.9 | GPR151 conf act inactive | GPR119 counter inactive
Cc1ccc(C2CC(=O)C=C(O)C2)cc1 (configuration not stated)	none
CCOCCCNCc1ccccc1F	GPR151 activ 5.2 | GPR151 conf act inactive | GPR119 counter inactive
CCOC(=O)c1[nH]c(=O)[nH]c1CSc1nc2ccccc2[nH]1	GPR151 activ 10.6 | GPR151 conf act inactive | GPR119 counter inactive
COc1cc(Nc2ccnc(N3CCc4ccccc4C3)n2)cc(OC)c1OC	GPR151 activ 6.8 | GPR151 conf act inactive | GPR119 counter inactive
O=C(O)/C=C\C(=O)Nc1ccc([N+](=O)[O-])cc1	GPR151 activ 8.1 | GPR151 conf act inactive | GPR119 counter inactive
COc1ccc(Cl)cc1C(=O)Nc1ccc(Nc2cc(-n3cccn3)ncn2)cc1	none
